According to PubChem BioAssay AID2661 (Broad Institute, 2010):
Among all 320,000 compounds or so, about 240 (0.075%) were called active.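 Rule for the calls: active = inhibition at or above 25%, using the most active replicate where run in duplicate; inactive = inhibition below 25%.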 The entries come from a sample that favours actives as a whole.

These compounds were tested against Serine/threonine-protein kinase 33 (Homo sapiens) (UniProt Q9BYT3) (assay: inhibitors of purified STK33 kinase, primary screen, biochemical, ADP-Glo luminescence, homogeneous, cell-free (AID 2661)). Conditions: purified STK33, MBP phosphorylation, at 10 µM, hits give high values.
Serine/threonine-protein kinase 33 (Homo sapiens), sequence (Q9BYT3 whole entry, looked up): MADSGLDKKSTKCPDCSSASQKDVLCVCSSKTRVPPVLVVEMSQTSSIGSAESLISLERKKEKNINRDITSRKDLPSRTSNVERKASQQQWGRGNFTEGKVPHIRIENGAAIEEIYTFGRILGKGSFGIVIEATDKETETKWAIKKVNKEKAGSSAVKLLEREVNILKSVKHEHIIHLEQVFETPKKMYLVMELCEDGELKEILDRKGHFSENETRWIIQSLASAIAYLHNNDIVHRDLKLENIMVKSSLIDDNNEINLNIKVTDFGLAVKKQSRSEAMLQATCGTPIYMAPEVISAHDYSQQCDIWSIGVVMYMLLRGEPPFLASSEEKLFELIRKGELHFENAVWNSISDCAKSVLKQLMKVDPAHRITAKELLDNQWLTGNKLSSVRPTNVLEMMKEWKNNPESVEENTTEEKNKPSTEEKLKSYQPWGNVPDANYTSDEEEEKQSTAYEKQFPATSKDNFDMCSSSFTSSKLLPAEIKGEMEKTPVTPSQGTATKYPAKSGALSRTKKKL

SMILES	inhibition
COc1ccc(-n2cnc3cc(C(=O)NC4CCCC4)ccc32)cc1	-0.505% (inactive)
COc1cc(S(=O)(=O)N2CCN(C(=O)C3CC3)CC2)ccc1NC(C)=O	0.285% (inactive)
O=C1NC[C@@H](c2ccccc2)OC(=O)[C@H](Cc2ccc(F)cc2)CC/C=C/C[C@H]1CC(=O)N(CCO)Cc1ccccc1	-2.42% (inactive)
CCN(C[C@H]1N[C@@](Cc2ccccc2)(C(=O)OC)[C@H]2C(=O)N(Cc3ccccc3)C(=O)[C@@H]12)C(=O)c1ccc(C)cc1	-0.0719% (inactive)
CCN(c1ccccc1)S(=O)(=O)c1ccc(C(=O)Nc2ccccc2OC)cc1	-0.186% (inactive)
CSCCC1NC(=O)N(CC(=O)Nc2cccc(S(=O)(=O)N3CCCCCC3)c2)C1=O (stereo not drawn)	-1.42% (inactive)
O=C(OCCN1C(=O)c2ccccc2C1=O)[C@@H]1CC(O)CN1S(=O)(=O)c1ccccc1[N+](=O)[O-] (stereo partly drawn)	-1.85% (inactive)
Cc1ccc(S(=O)(=O)N2CCCCC2)cc1NC(=O)CCNC(=O)c1ccccc1	-0.0957% (inactive)
COC(=O)[C@]1(CC(C)C)N[C@H](c2ccc(SC3CCCCC3)cc2)[C@@H]2C(=O)N(C)C(=O)[C@@H]21	-0.318% (inactive)
O=C(Nc1ccccc1-c1nc2ccccc2[nH]c1=O)c1cccs1	71.9% (active)
Cc1ccc(C(=O)Nc2ccccc2-c2ccccc2)cc1S(=O)(=O)Nc1ccccc1	-1.82% (inactive)
Cc1ccc(C(=O)OCC(=O)N2CCCCCC2)cc1S(=O)(=O)N1CCOCC1	-2.28% (inactive)
O=C(CNC(=O)c1n[nH]c2ccccc12)Nc1cc(Cl)ccc1Cl	1.57% (inactive)
COc1ccccc1N=Cc1c(O)c2ccccc2oc1=O	-1.49% (inactive)
COc1ccc(OCC(=O)NNC(=O)C2CCC2)cc1	-0.275% (inactive)
COc1ccc(S(=O)(=O)N2CCN(c3cnccn3)CC2)cc1	0.373% (inactive)
CC(C)Cn1c(SCC(=O)Nc2ccc(Cl)cc2F)nc(O)cc1=O	-0.953% (inactive)
COC(=O)[C@]1(Cc2ccccc2)N[C@H](CN(C)S(=O)(=O)c2ccc(F)cc2)[C@@H]2C(=O)N(Cc3ccccc3)C(=O)[C@@H]21	0.777% (inactive)
COc1ccc2nc3n(c(=O)c2c1)-c1ccc(Cl)cc1C(=O)NC3Cc1ccccc1 (stereo not drawn)	0.119% (inactive)
O=C(N=C1SC2CS(=O)(=O)CC2N1c1ccccc1)c1ccccc1 (stereo not drawn)	0.811% (inactive)
Cc1occc1C(=O)Nc1cccc(S(=O)(=O)N2CCOCC2)c1	-0.0898% (inactive)
O=[N+]([O-])c1ccc(N=Cc2c(O)ccc3ccccc23)cc1	-0.767% (inactive)
C=CC[C@@H](CC(=O)N[C@H](CO)Cc1ccccc1)C(=O)N[C@H](C)COC(=O)[C@@H](CC=C)Cc1ccc(F)cc1	-1.41% (inactive)
